# Compound activity (PubChem BioAssay)
# MCF10A rerep: A quantitative high throughput screen for small molecules that induce DNA re-replication in MCF 10a normal breast cells; MCF 10A DNA re-replication, Hoechst nuclear intensity, 48 h; 350,000 tested, 2.9% active; Potency, µM (highest dose often 46.1 µM), for the others: at the highest dose activity, positive = re-replication, hits mostly activators; further: potency means the concentration at half of the fitted maximal effect; % of control where 0% means no effect; nearly all actives have a fitted effect of over 50% in size
# DRD3 agonist: qHTS of D3 Dopamine Receptor Agonist: qHTS. 410,000 tested, 0.58% active. D(3) dopamine receptor (Homo sapiens), P35462. D3R DiscoveRx beta-arrestin cells, luminescence, 90 min. AID 652048, 2013. max activation, %; in the data active means max activation above about 30%; further: 0% is about no effect
# Target sequence (P35462 whole entry, looked up): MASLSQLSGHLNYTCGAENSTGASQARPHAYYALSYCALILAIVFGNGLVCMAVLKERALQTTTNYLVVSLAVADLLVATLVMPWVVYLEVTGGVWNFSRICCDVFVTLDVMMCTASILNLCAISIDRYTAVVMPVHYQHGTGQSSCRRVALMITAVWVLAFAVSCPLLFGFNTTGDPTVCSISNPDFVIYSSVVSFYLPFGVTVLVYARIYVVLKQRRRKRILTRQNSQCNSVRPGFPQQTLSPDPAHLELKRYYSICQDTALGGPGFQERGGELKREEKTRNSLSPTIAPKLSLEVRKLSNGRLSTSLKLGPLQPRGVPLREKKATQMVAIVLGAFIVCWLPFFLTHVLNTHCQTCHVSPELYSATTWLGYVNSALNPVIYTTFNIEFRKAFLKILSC
#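 Agonist mode: compounds and dopamine controls were applied to plated cells for 90 min at 37 degrees C after an overnight attachment at 1500 cells/well. Luminescent read-out followed 30 - 60 minutes at room temperature with DiscoveRx detection reagent.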
# SW480 rerep: A quantitative high throughput screen for small molecules that induce DNA re-replication in SW480 colon adenocarcinoma cells. SW480 DNA re-replication, Hoechst DNA content imaging, 48 h. Potency, µM (titrated, usually from 46.1 µM), inactives show at the highest dose re-replication activation, most hits filed as activators. 340,000 tested, 1.8% active; further: potency means the concentration at half of the fitted maximal effect; % of control where 0% means no effect; nearly all actives have a fitted effect of over 55% in size
#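 Compounds, transferred as 23 nL by pin tool, were incubated with cells for 48 hr; DNA content per nucleus was then quantified by Hoechst staining and fluorescence plate imaging.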
# KB-3-1 tox: qHTS assay for MDR1-selective chemotherapeutics: Primary screen using the parental adenocarcinoma cell KB-3-1; 400,000 tested, 1.4% active; AID 1347075, 2019; KB-3-1 viability, CellTiter-Glo ATP luminescence, 72 h; Potency, µM (highest dose often 46.1 µM), most hits filed as cytotoxic; further: potency means the concentration at half of the fitted maximal effect; on the % scale 0 is the no-effect control and ±100 the full control effect; nearly all actives have a fitted effect of over 60% in size
#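 Using CellTiter-Glo luminescence, growth of non-resistant KB-3-1 adenocarcinoma cells is assessed 72 h after pin-tool compound addition at 37 °C. Normalized responses across the concentration series yield fitted curves.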
# D3 antag: qHTS of D3 Dopamine Receptor Antagonist: qHTS; D(3) dopamine receptor (Homo sapiens), P35462; D3R cells, DiscoveRx beta-arrestin luminescence, antagonist mode; hits give low values; max response, negative = inhibition, %; 360,000 tested, 2.5% active; in the data active means max response below about -50%; inconclusive means no clear call, values can overlap the other calls; further: on the % scale 0 is the no-effect control and ±100 the full control effect
#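 Cells expressing the human receptor were seeded at 1500 cells/well, incubated overnight at 37 degrees C in 5% CO2, then exposed to library compounds with dopamine controls for 90 minutes at 37 degrees C before luminescent detection.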
# KB-V1 cytotox: qHTS assay for MDR1-selective chemotherapeutics: Primary screen using the drug-selected MDR subline cells KB-V1 | Potency, µM (series often up to 46.1 µM), most hits filed as cytotoxic | KB-V1 MDR cells viability, CellTiter-Glo, 72 h | 400,000 tested, 3.4% active; further: potency means the concentration at half of the fitted maximal effect; on the % scale 0 is the no-effect control and ±100 the full control effect; nearly all actives have a fitted effect of over 60% in size
#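 Compound-treated KB-V1 multidrug-resistant cells, 72 h, 37 degrees C; viability by CellTiter-Glo. Fitted qHTS curves give the values.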
# Starred values were filed as active, the others as inactive; i = inactive; ? = inconclusive; / = not tested or not shown; [ ] = another dose, or the depositor's remark. Hits are enriched below; roughly 8.9% of the tested compounds scored in any of these assays. Unless noted, the call rests on the fitted dose curve; in most records, active means well fitted curve in the direction sought with a large enough effect; inconclusive means small, poorly fitted or top-dose-only effect, or another doubt; inactive means no such curve, though single readings can be large; an effect the other way counts as inactive or inconclusive.
SMILES,MCF10A rerep,DRD3 agonist,SW480 rerep,KB-3-1 tox,D3 antag,KB-V1 cytotox
CC(C)C(NC(=O)c1ccccc1NC(=O)C(C)(C)C)C(=O)N1CCOCC1 (configuration not stated),1%,-4,-4%,i,4,?
CCN(Cc1nc(-c2ccc(OC)cc2)oc1C)S(=O)(=O)c1ccc(Cl)cc1,/,0,/,/,/,/
COc1ccc(-n2nnnc2S(=O)(=O)CC(=O)N2CCCCC2)cc1,7.3µM*,-9,16%,21µM*,-98*,?
CCOc1ccc(C(=O)Nc2ccc(Cc3ccncc3)cc2)cc1Br,?,-2,16µM*,?,-21,i
COC(=O)C1=CN(c2ccc(F)cc2)C(N)=C(C#N)C1c1cccc(F)c1 (configuration not stated),/,-6,/,?,-19,8.2µM*
Nc1nc(NCCO)nc(NC2CCCCC2)c1[N+](=O)[O-],26µM*,-4,?,i,5,i
O=C(COc1cccc(Cl)c1)NCC(c1cccs1)N1CCOCC1 (configuration not stated),-1%,-4,3%,i,0,i
COc1ccc(Cl)cc1NS(=O)(=O)c1cccc(C(=O)NCC(c2ccco2)N2CCCC2)c1 (configuration not stated),26%,-8,7%,i,0,?
O=C1/C(=C/Nc2ccc3c(c2)OCO3)CCc2ccccc21,?,0,?,?,24,23µM*
Cc1ccc(S(=O)(=O)c2nc(-c3cccc(C)c3)oc2N2CCCCC2)cc1,/,3,/,i,/,i
COc1ccc(NC(=O)CN2CCN(S(=O)(=O)c3ccc(Cl)cc3)CC2)cc1,8%,-4,9%,i,3,16µM*
Clc1ccc(OCc2nnc(SCc3nc4ccccc4[nH]3)n2Cc2ccco2)cc1,24%,-4,15%,?,-22,5.8µM*
Cc1ccc(NC(=S)NCCc2ccccc2)c(C)c1,17%,5,?,i,2,?
COc1ccc(CNC(=O)CN2C(=O)C3CCCN3c3ncc(Cl)cc32)cc1 (configuration not stated),15%,7,-5%,i,13,i
Cc1ccc(C(=O)c2oc3ccccc3c2NC(=O)c2cc(-c3cc(C)ccc3O)n[nH]2)cc1,1.6µM*,1,?,?,-5,?
Cc1ccc(NN2C(=O)C=C(c3ccc(Cl)cc3)C2=O)cc1,15µM*,-1,?,?,-53*,12µM*
COc1ccc(C(=O)Nc2nc(-c3ccccn3)cs2)cc1S(=O)(=O)N1CCOCC1,6%,1,0%,i,41,i
COc1cccc(/C=N/Nc2nc3ccccc3[nH]2)c1OC,33%,3,-1%[9.22 µM],i,12,i
CC(=O)Nc1ccc2c(c1)Cc1cc(N3C(=O)C=CC3=O)ccc1-2,5.2µM*,-7,13µM*,?,-64*,i
Cn1c(=O)[nH]c(=O)c2c1nc(CN1CCN(c3cccc(Cl)c3)CC1)n2CCCc1ccccc1,-3%,-5,-2%,i,0,i
CCOc1ccccc1NC(=O)c1c(NC(=O)c2cccc(C)c2)sc2c1CCC2,/,9,/,i,/,i
CC(C)NC(=O)C1(C)CSCC(=O)N1C1CC1 (configuration not stated),/,10,/,i,11,i
COc1ccc(OCCN2CCC(C(=O)NC(c3ccc(Cl)cc3)c3cnccn3)CC2)cc1 (configuration not stated),/,-13,/,i,?,i
CC(C)(CNS(=O)(=O)c1ccc2ccccc2c1)N1CCOCC1,-3%,1,-5%,i,12,i
CN(CC(=O)Nc1ccccc1Cl)CC(=O)Nc1sc2c(c1C(N)=O)CCC2,3.3µM*,2,?,i,5,i
SMILES,MCF10A rerep,DRD3 agonist,SW480 rerep,KB-3-1 tox,D3 antag,KB-V1 cytotox
CCCCc1c(C)nc(Nc2ccc(OC)cc2)[nH]c1=O,-1%,-8,?,i,3,23µM*
COc1ccc(Cl)cc1NS(=O)(=O)c1cccc(C(=O)NCCCN2CCOCC2)c1,/,-1,/,i,-6,i
COc1ccc(Cc2ccccc2C(=O)O)cc1,-3%,-2,-6%,i,7,i
Nc1nc(CSC(=S)N2CCN(c3ccccc3)CC2)nc(Nc2ccccc2)n1,4%,23,132%,i,6,3.3µM*
O=C(COC(=O)c1ccc(F)cc1)NCc1ccc(F)cc1,-1%,0,3%,?,6,?
N#Cc1c(N)nc(SCC(=O)NC2CCCCC2)c(C#N)c1-c1ccc(Cl)cc1,?,46*,?,i,-12,?
CCOC(=O)C(C)Sc1nnc2cc(C)c3ccccc3n12 (configuration not stated),/,7,/,/,/,/
O=S(=O)(c1ccc(NC(=S)Nc2ccccc2)cc1)N1CCOCC1,-10%,-6,-2%,i,8,i
O=C(Nc1ccc(Oc2ccc(NC(=O)Nc3ccc([N+](=O)[O-])cc3)cc2)cc1)Nc1ccc([N+](=O)[O-])cc1,-1%,0,8%,18µM*,0,?
S=C(NCc1ccccc1)NCc1ccc(Cl)cc1,4%,-18,2%,i,-10,i
COc1ccccc1N1CCN(S(=O)(=O)c2c(C)sc3ncn(CC(=O)Nc4ccccc4F)c(=O)c23)CC1,/,2,/,i,/,i
CCOc1ccc(NC(=O)C(=O)NCC(c2cccnc2)N2CCc3ccccc32)cc1 (configuration not stated),/,24,/,?,/,18µM*
CCOc1ccc(-c2nc(C#N)c(NCc3ccco3)o2)cc1,1%,-13,-1%,i,-4,i
CCCCOc1ccc(Cn2c(=O)sc3ccccc32)cc1,/,-9,/,i,/,i
CN(C)CCCn1c(N)c(S(=O)(=O)c2ccccc2)c2nc3ccccc3nc21,23µM*,-4,?,i,?,i
COC(C[C@H]1O[C@H]1[C@H](O)[C@H](C)OCc1ccccc1)OC,3%,37*,-24%,i,12,i
CCOP(=O)(OCC)C(Nc1ccccc1)c1ccc2c(c1)OCO2 (configuration not stated),0%,9,-25%,i,3,?
